How the values were obtained:
Test in all cases: log2 ratio of Biotin-Ahx-Ub-VS probe labelling (fragment/DMSO); higher = less target engagement (more negative = stronger competition), active = hit call of the paper (q ≤ 0.05, log2 ratio ≤ -1)
Conditions in all cases: compound concentration: 200 uM; treatment time: 3 h
USP19 = target: T1, USP19 (UniProt O94966)
T1 sequence (whole entry): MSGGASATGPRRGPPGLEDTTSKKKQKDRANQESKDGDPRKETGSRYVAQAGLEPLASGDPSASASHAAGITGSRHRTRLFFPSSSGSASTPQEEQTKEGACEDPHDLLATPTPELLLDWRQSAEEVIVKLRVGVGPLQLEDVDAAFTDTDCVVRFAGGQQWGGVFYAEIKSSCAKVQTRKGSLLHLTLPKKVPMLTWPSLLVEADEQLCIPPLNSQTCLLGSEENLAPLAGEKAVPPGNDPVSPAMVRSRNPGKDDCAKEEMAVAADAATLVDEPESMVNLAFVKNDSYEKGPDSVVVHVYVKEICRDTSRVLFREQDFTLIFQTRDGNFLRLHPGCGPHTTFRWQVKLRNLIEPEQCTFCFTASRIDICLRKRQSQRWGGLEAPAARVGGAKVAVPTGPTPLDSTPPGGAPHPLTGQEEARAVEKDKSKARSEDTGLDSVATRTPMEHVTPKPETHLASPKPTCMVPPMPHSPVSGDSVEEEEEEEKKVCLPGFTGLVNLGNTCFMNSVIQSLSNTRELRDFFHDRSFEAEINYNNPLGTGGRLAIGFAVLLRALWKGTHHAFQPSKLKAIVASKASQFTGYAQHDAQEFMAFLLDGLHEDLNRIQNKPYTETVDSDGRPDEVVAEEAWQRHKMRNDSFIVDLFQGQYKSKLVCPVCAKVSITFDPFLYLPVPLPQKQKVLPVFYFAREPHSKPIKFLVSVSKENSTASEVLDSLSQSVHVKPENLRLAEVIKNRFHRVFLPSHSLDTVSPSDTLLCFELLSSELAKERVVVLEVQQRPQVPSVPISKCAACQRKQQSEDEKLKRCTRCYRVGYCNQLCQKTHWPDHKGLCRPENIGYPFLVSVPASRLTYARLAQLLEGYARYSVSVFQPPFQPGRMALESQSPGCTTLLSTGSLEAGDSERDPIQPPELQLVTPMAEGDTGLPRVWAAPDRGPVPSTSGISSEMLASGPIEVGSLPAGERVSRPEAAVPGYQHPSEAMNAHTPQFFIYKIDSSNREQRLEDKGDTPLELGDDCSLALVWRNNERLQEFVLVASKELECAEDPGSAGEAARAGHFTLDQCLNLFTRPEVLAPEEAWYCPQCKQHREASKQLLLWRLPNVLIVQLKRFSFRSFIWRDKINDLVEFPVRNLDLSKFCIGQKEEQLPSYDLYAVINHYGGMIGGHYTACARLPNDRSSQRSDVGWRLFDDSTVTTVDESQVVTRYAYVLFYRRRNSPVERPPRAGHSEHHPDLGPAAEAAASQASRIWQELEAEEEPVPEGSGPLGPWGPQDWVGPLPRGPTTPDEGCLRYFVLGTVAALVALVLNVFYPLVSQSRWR
Procedure, shortened: (§1)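 Each value is an average log2 ratio of fragment to vehicle, tested by unpaired t-test. The underlying Spectronaut label-free quantities were global-median-normalised, and only proteins with ≥2 unique peptides were included. Triplicate HEK293T lysate samples (495 µg) were exposed to fragment at 200 µM or vehicle for 3 h, then to Biotin-Ahx-Ub-VS at 0.5 µM final for 1 h, before NeutrAvidin enrichment of labelled DUBs, LysC and trypsin digestion, and diaPASEF LC-MS/MS.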

USP22 = target: T2, USP22 (UniProt Q9UPT9)
T2 sequence (whole entry): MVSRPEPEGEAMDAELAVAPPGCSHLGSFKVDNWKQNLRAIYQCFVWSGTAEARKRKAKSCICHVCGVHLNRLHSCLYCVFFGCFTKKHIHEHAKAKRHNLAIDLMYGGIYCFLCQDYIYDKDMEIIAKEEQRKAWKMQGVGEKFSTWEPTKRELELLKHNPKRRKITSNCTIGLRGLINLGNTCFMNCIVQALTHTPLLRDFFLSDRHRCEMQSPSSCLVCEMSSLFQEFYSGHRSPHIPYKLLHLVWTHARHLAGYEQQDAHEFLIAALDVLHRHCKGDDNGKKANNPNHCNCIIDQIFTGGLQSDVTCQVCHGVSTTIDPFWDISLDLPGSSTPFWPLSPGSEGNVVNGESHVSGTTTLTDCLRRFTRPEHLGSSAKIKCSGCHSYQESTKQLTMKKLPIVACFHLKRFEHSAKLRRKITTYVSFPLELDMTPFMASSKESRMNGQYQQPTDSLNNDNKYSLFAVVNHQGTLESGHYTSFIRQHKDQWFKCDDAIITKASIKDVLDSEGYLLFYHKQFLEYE
Procedure, shortened: as §1

USP24 = USP24 (UniProt Q9UPU5)
Chain of USP24 (Q9UPU5 whole entry): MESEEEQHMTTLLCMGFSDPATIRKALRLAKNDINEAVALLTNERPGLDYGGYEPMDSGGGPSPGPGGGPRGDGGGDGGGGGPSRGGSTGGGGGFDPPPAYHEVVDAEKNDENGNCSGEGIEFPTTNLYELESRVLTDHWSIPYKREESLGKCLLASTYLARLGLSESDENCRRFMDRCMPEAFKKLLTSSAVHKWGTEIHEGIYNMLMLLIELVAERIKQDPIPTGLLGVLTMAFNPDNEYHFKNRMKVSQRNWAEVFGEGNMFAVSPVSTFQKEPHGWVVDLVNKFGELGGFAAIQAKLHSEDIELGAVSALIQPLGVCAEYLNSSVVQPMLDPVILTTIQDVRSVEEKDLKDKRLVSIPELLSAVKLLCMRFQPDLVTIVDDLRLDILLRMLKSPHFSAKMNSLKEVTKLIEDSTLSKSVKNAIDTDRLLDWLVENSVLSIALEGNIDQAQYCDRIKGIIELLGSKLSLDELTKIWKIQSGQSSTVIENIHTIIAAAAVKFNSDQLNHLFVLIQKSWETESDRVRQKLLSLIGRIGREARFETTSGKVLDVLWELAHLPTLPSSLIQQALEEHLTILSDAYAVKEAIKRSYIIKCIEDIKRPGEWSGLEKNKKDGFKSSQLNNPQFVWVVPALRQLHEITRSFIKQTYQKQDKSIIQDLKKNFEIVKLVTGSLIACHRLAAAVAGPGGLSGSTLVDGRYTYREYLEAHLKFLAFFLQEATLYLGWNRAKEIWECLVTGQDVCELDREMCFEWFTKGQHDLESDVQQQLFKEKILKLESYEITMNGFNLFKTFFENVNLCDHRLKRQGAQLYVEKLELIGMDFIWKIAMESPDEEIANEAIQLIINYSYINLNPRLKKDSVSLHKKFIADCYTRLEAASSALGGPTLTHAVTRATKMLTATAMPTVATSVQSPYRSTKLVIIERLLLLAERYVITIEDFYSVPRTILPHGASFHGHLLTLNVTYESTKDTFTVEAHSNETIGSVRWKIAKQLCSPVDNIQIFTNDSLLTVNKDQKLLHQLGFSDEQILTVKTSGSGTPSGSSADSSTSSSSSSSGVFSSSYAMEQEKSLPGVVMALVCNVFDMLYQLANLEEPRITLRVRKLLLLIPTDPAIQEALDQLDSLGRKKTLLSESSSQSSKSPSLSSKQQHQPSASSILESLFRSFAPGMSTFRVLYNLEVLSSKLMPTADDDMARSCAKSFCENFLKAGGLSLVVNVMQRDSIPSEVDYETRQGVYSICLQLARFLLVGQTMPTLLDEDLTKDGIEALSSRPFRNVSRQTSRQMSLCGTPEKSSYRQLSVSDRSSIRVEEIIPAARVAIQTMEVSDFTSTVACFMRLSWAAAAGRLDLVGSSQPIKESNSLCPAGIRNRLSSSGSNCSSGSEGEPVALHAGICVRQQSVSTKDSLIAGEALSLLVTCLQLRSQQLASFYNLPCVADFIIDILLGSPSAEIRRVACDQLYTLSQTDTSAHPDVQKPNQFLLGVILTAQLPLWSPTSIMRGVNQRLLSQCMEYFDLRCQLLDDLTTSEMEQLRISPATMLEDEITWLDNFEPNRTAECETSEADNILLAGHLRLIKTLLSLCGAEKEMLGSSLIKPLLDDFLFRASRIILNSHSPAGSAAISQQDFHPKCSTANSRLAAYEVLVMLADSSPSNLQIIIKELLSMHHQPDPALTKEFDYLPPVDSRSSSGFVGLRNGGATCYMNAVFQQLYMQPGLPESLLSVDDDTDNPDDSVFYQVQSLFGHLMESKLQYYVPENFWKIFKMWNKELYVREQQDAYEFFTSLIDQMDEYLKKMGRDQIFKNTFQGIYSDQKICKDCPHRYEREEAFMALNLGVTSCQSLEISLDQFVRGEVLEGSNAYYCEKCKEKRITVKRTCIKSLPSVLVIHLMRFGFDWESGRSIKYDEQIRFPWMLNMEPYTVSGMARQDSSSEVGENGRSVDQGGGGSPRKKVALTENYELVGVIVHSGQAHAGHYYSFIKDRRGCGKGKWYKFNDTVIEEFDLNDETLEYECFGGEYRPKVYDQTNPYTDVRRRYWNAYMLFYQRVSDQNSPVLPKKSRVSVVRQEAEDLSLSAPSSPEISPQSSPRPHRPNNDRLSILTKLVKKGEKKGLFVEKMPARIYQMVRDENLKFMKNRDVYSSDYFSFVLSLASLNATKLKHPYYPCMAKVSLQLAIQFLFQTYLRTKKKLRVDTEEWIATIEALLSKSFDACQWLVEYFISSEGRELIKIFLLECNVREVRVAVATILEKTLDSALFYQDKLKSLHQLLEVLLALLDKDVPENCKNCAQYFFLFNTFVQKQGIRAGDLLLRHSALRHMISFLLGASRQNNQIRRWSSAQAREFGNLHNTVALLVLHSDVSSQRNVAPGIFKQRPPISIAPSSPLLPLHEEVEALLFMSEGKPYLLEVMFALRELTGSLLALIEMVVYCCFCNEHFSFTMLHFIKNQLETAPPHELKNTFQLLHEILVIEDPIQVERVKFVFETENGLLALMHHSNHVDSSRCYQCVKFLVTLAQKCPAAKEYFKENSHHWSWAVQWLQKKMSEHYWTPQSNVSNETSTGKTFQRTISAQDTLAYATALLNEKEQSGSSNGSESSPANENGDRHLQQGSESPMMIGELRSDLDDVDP
Procedure, shortened: as §1

USP25 = target: T3, USP25 (UniProt Q9UHP3)
T3 sequence (whole entry): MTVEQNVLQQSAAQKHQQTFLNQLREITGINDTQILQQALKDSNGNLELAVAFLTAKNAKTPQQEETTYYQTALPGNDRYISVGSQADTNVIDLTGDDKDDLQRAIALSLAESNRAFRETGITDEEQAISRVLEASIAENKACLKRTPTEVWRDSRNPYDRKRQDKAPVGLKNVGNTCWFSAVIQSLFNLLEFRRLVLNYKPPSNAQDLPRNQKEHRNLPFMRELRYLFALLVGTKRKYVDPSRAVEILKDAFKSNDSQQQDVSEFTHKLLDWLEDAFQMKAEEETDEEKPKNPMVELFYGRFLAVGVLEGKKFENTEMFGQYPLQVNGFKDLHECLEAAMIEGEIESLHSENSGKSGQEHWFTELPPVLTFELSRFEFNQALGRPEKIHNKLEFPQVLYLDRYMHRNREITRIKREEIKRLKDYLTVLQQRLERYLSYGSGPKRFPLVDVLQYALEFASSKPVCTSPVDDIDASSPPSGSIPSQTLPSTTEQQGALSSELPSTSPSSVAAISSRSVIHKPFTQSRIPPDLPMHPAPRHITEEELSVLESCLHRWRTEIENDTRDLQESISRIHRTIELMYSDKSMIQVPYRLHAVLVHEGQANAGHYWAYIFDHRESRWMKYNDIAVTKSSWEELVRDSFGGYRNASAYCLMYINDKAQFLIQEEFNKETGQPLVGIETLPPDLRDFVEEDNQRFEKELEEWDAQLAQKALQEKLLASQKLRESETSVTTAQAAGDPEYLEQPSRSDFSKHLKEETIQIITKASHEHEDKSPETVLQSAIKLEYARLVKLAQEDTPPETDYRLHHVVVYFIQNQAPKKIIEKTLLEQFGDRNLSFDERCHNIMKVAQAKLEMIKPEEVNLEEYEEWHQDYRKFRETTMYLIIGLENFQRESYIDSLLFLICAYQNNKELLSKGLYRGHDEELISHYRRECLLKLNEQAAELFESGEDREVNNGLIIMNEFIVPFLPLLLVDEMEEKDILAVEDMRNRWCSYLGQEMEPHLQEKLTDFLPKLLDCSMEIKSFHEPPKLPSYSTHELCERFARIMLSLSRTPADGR
Procedure, shortened: as §1

USP28 = target: T4, USP28 (UniProt Q96RU2)
T4 sequence (whole entry): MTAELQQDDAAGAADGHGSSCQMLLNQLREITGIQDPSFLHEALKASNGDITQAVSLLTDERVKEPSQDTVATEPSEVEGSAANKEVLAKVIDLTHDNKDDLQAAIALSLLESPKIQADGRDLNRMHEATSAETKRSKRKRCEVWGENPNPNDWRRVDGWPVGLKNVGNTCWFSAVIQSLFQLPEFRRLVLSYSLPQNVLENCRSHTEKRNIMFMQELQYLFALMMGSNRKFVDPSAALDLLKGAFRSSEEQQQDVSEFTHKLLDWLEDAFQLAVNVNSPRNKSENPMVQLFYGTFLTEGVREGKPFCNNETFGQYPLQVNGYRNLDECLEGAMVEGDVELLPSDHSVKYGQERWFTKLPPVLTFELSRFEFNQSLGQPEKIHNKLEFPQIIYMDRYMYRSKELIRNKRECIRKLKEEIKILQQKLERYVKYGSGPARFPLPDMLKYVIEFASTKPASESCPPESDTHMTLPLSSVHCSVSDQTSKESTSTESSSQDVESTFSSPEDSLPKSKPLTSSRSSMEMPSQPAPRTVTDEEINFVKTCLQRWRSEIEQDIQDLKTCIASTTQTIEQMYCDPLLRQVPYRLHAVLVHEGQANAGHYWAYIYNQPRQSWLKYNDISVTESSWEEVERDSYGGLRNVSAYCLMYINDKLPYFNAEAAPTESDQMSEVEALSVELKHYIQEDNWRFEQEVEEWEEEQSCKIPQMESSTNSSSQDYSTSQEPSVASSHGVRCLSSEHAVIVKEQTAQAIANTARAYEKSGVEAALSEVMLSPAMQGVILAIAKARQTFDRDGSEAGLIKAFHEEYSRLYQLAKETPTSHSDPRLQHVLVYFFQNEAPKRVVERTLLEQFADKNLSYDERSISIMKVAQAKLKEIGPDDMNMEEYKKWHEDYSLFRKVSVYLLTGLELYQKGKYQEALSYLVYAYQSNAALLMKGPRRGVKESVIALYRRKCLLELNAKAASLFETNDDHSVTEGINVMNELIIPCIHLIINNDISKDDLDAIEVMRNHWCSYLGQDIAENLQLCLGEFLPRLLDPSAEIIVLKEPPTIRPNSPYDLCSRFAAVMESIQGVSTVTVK
Procedure, shortened: as §1

Measured: log2 ratio of Biotin-Ahx-Ub-VS probe labelling

O=C(CCl)N(C1=CCCCC1)C1CC1
inactive: USP19 -0.0989 | USP22 -0.481 | USP24 -0.573 | USP25 -0.226 | USP28 -0.185

Reference: the supplement of paper PMC11732987, “Enantioselective OTUD7B fragment discovery through chemoproteomics screening and high-throughput optimisation” (Communications Chemistry, 2025)
